Pf growth 48h: Primary qHTS for delayed death inhibitors of the malarial parasite plastid, 48 hour incubation; AID 504832, 2011; P. falciparum luciferase growth in erythrocytes, 48 h; Potency, µM (series often up to 28.7 µM), for the others: at the top dose activity change, negative = inhibition, most hits filed as inhibitors; 310,000 tested, 5.9% active; also: % is scaled to controls: 0 for no effect and ±100 for the full control effect
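Here the parasites carry a stable luciferase gene and grow inside erythrocytes in Albumax-based RPMI medium with compound for one erythrocytic cycle. Activity is scored as loss of luminescent signal.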
SARS PLP yeast: qHTS of Yeast-based Assay for SARS-CoV PLP; 330,000 tested, 0.19% active; Potency, µM (titrated, usually from 32.9 µM), without a hit: at the highest dose activity, positive = growth rescue, most hits filed as activators; S. cerevisiae expressing SARS-CoV PLpro, growth rescue; AID 485353, 2010; calls by dose curve; also: 0% is about no effect; nearly all actives have a fitted effect of over 55% in size
AmpC inh no detg: qHTS Inhibitors of AmpC Beta-Lactamase (assay without detergent); P00811; AmpC nitrocefin hydrolysis, absorbance 480 nm, 0.0001% Triton; Potency, µM (highest dose often 57.1 µM), for the others: at the top dose activity change, negative = inhibition, hits mostly inhibitors; 330,000 tested, 0.52% active; AID 485341, 2010;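 also: plate controls were no compound for no effect and no enzyme for full effect; nearly all actives have a fitted effect of over 20% in size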
Target sequence (P00811 whole entry, looked up): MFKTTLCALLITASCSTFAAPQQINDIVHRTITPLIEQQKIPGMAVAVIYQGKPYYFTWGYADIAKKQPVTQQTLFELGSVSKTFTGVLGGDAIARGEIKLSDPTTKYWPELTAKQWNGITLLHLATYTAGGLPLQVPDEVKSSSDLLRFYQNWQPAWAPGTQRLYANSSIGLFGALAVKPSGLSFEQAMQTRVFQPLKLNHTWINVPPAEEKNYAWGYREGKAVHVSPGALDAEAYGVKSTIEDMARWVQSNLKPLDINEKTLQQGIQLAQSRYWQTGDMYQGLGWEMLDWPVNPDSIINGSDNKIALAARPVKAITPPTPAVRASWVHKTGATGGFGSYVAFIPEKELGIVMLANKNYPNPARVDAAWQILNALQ
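20 mM phosphate pH 7.0 + 0.01% (detergent screen) or 0.0001% Triton X-100; 5.3 nM AmpC reagent; cpd preinc 15 min RT; nitrocefin (800 uM stock) to start; A480 q20 s × 4 min; Activity was normalised to no-enzyme and no-compound control wells.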
Sm TGR block: qHTS Assay for the Inhibitors of Schistosoma Mansoni Peroxiredoxins; Schistosoma mansoni thioredoxin glutathione reductase (TGR), Q962Y6; purified TGR, DTNB reduction, TNB absorbance 405 nm; Potency, µM (highest dose often 114 µM), for the others: at the top dose activity change, negative = inhibition, most hits filed as inhibitors; 360,000 tested, 3% active; AID 485364, 2010; also: % is scaled to controls: 0 for no effect and ±100 for the full control effect; nearly all actives have a fitted effect of over 60% in size
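Kinetic colorimetric format: TGR-catalysed, NADPH-driven DTNB reduction monitored via TNB absorbance. Enzyme dispensed at 20 nM; compound exposure 15 min at room temperature before reaction start.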
Pf growth 96h: Primary qHTS for delayed death inhibitors of the malarial parasite plastid, 96 hour incubation. P. falciparum luciferase reporter growth, 96 h. Potency, µM (top dose mostly 28.7 µM), for the others: at the highest dose activity change, negative = inhibition, most hits filed as inhibitors. 320,000 tested, 6.9% active. AID 504834, 2011; also: % is scaled to controls: 0 for no effect and ±100 for the full control effect
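Parasite growth measured via integrated firefly luciferase reporter in P. falciparum. Infected erythrocytes at 2% hematocrit, 0.05% parasitemia final were treated 96 hours at 37 C under 5% CO2, and luminescence was read.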
AmpC detergent: qHTS Inhibitors of AmpC Beta-Lactamase (assay with detergent). P00811. AmpC hydrolysis of nitrocefin, absorbance 480 nm, 0.01% Triton. Potency, µM (highest dose often 114 µM), inactives show at the top dose activity change, negative = inhibition, hits mostly inhibitors. 370,000 tested, 0.041% active;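 also: 0% = no-compound wells and -100% = no-enzyme wells; nearly all actives have a fitted effect of over 25% in size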
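AmpC (5.3 nM in the dispensed reagent) in 20 mM phosphate pH 7.0 with 0.01% (detergent screen) or 0.0001% Triton X-100 was preincubated with compounds for 15 min at room temperature. Nitrocefin was then added from an 800 uM solution, and hydrolysis was followed at 480 nm.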
Starred values were filed as active, the others as inactive; ? = inconclusive; nt = no result given. This is a sample that favours compounds with a hit; in the whole collection about 12% have one here. Unless noted, calls follow the shape of the dose curve; as a rule, active = well fitted curve in the direction sought with a large enough effect; inconclusive = small, poorly fitted or top-dose-only effect, or another doubt; inactive = no such curve, though single readings can be large; an effect the other way counts as inactive or inconclusive. Potency is read from the fitted curve at half-maximal effect.

SMILES	Pf growth 48h	SARS PLP yeast	AmpC inh no detg	Sm TGR block	Pf growth 96h	AmpC detergent
CCOc1ccc(C2/C(=C(\O)c3c(C)[nH]c(C(=O)OC)c3C)C(=O)C(=O)N2CCN(C)C)cc1 (configuration not stated)	14.5%	-1.3%	-8.5%	1.4%	-34.9%	-9.7%
COc1ccc(S(=O)(=O)N2CCN(CC(=O)NC3CC3)CC2)cc1	74.7%	-3.7%	4.1%	-18.2%	?	-12.5%
O=C(Nc1cccc2ccccc12)N1CCN(c2ccc(F)cc2)CC1	12.8%	-2.7%	-23.6%	1.2%	1.47µM*	-2.5%
Cc1ccccc1Nc1nc(N)nc(COC(=O)CCNS(=O)(=O)c2ccccc2)n1	11.7µM*	0.8%	-16.5%	6.2%	?	9.7%
CC(=O)c1ccc(S(=O)(=O)N2CCn3cccc3C2C)cc1 (configuration not stated)	14.3%	-1.5%	-0.4%	35.5µM*	?	-1.6%
O=[N+]([O-])c1ccc(-c2csc3[n+]2CCS3)cc1	nt	-10.6%	-8.3%	-5.8%	9.28µM*	1.0%
Cc1ccc(CNC(=O)c2cccn2-c2nnc(N3CCCCC3)s2)cc1	nt	nt	nt	5.4%	nt	1.8%
Cc1ccc(NC(=O)CN(C)S(=O)(=O)c2cccc3cccnc23)cc1F	?	9.6%	-31.3%	-2.9%	?	-5.7%
Cc1nc([N+](=O)[O-])c(N2CCOCC2)n1Cc1ccccc1	15.5%	1.4%	-0.3%	5.4%	-9.7%	3.1%
COc1cccc(-n2cc(C(=O)NC(C)C)c3ccccc3c2=O)c1	-8.7%	0.3%	2.8%	0.6%	1.31µM*	-1.1%
COCCn1c(SCC(=O)NCc2ccco2)nnc1C(C)C	-2.8%	-35.0%	-5.3%	44.7µM*	-3.5%	1.4%
CC1CCN(S(=O)(=O)c2ccc(C(=O)Nc3sc4c(c3C(N)=O)CC(C)(C)NC4(C)C)cc2)CC1	nt	nt	nt	5.0%	nt	5.0%
COc1ccc2c(c1)c(CC(=O)Nc1cc(C)ccc1C)c(C)n2C(=O)c1ccc(Cl)cc1	?	7.7%	-30.6%	-1.5%	11.7µM*	7.2%
CC(C)Cn1c(N)c(C(=O)CSc2n[nH]c(N)n2)c(=O)n(C)c1=O	3.2%	-2.1%	-24.3%	-12.7%	41.8%	-2.9%
COc1ccc(NC(=O)CN2C(=O)COc3ccc(S(=O)(=O)N4CCCCC4)cc32)cc1Cl	nt	nt	nt	1.8%	nt	13.6%
Cc1ccc(C(=O)N2CCCCC2)cc1NC1=C(Cl)C(=O)N(Cc2ccccc2)C1=O	4.65µM*	-5.8%	23.9%	2.9%	5.22µM*	5.5%
COc1ccc(N(C(=O)c2ccccc2C)S(=O)(=O)c2ccc3c(c2)n(C)c(=O)n3C)cc1	nt	nt	nt	2.9%	nt	20.9%
Cc1ccc2c(c1)nnn2C1CCN(S(=O)(=O)c2ccc(C(=O)N(C)C)cc2)CC1	?	9.8%	103.1%	7.5%	-25.1%	-4.5%
COc1ccc(-n2nnnc2SCC(=O)Nc2cc(OC)c([N+](=O)[O-])cc2C)cc1	?	-0.6%	-18.4%	-13.0%	2.94µM*	-4.1%
COc1ccccc1C(=O)NCCC(=O)N1CC=C(c2ccccc2)CC1	11.7µM*	0.1%	58.0%	-5.4%	?	-15.4%
Cc1cc(NC(=O)CCC(=O)N(c2cccc(F)c2)C(C(=O)NC2CCCC2)c2ccccc2)no1 (configuration not stated)	?	-1.6%	126.3%	2.8%	?	9.4%
Cc1cccc(C(=O)NCc2nnc(SCC(=O)Nc3nncs3)n2C)c1	-6.2%	15.7%	2.3%	-5.7%	?	-1.3%
CC1Oc2ccccc2N(CC(=O)N2CCCc3ccccc32)C1=O (configuration not stated)	-20.8%	10.0%	-4.0%	-29.6%	9.28µM*	?

Screening data as filed in PubChem.
